hcDAF12 agonist: H. contortus DAF-12 nuclear receptor activators, primary screen, cell-based, luminescence, HEK293, lit1-tk-luc reporter | HEK293 hcDAF-12 lit1-tk-luc reporter; 0% DMSO, 100% Δ7-dafachronic acid | activation, % at 6.8 µM | hit rate 1.4% among 370,000;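 active means activation above the mean of all tested compounds plus 3 SD, cut at about 5.5% in these data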
DAX1 inh-1: DAX1 (NR0B1) inhibitors on StAR promoter, primary screen, cell-based, luminescence, SF-1 (NR5A1), full-length DAX-1; HEK293T StAR-luciferase reporter, SF-1/DAX-1 repression relief; inhibition, % at 6.8 µM; hit rate 1.1% among 370,000;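 active means inhibition above the mean over all tested compounds plus 3 SD, cut at about 3.6% in these data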;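 further: higher inhibition means more luminescence from relief of DAX-1 repression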
ssDAF-12 act: S. stercoralis DAF-12 nuclear receptor activators, primary screen, cell-based, luminescence, HEK293, GRIP1 co-expression, lit1-tk-luc; activation, % at 6.8 µM; Nuclear hormone receptor DAF-12 (Strongyloides stercoralis); AID 652126, 2013; HEK293 ssDAF-12/GRIP1 lit1-tk-luc reporter; % of 3 µM dafachronic acid response; hit rate 1% among 370,000;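 active means activation above the mean over all tested compounds plus 3 SD, cut at about 0.9% in these data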
hgDAF12 agonist: H. glycines DAF-12 receptor agonists, primary screen, cell-based, luminescence, HEK293, GAL4 fusion, UAS-luciferase; Nuclear hormone receptor DAF-12 (Heterodera glycines), GAL4 fusion; HEK293 GAL4-hgDAF12 UAS-luciferase reporter, agonist luminescence; normalized to butyrate control; activation, % at 6.8 µM; hit rate 1.8% among 370,000; AID 687014, 2013;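 active means activation above a cutoff set at the mean of all screened compounds plus 3 SD, cut at about 10% in these data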
AHR act: AHR activators, primary screen, cell-based, luminescence, luciferase reporter, human. hit rate 2.5% among 320,000. activation, % at 5 µM. Aryl hydrocarbon receptor (Homo sapiens), P35869. AHR-responsive luciferase reporter cells; in the data active means activation above about 47%
Target sequence (P35869 whole entry, looked up): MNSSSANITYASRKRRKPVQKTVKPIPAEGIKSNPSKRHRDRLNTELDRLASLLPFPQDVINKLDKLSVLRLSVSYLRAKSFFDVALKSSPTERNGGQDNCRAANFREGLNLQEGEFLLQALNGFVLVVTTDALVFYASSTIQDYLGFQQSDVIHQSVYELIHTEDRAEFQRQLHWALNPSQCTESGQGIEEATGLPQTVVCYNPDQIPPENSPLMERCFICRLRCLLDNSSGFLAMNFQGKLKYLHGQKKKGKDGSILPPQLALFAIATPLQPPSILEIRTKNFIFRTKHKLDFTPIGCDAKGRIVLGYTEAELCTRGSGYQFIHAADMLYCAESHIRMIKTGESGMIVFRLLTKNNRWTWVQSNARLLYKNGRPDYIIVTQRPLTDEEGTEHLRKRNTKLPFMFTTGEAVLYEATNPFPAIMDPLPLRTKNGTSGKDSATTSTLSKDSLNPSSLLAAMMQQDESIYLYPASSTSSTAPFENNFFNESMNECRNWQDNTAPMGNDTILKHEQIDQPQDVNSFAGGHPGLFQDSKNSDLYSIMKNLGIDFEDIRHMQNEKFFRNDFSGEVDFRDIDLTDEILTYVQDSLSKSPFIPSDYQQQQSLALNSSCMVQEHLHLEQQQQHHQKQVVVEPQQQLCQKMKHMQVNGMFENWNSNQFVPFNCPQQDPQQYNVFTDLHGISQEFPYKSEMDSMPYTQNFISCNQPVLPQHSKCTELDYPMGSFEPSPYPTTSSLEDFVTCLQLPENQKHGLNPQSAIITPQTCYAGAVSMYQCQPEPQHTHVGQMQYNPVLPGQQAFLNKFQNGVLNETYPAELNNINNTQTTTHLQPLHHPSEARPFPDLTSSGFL
DAX1 inh-2: DAX1 (NR0B1) inhibitors, primary screen, cell-based, HEK293, Gal4-DAX1, luciferase luminescence. Nuclear receptor subfamily 0 group B member 1 (Homo sapiens), P51843. HEK293 Gal4-DAX1 luciferase reporter. inhibition, % at 6.75 µM. hit rate 0.99% among 340,000. AID 504766, 2011;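 active means inhibition above the mean over all tested compounds plus 3 SD, cut at about 4.2% in these data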;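 further: inhibition shows as a rise in luminescence from relieved DAX1 repression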
Hits are given with their value; - = inactive; . = not tested or not shown. A selection: hits, their analogues and other compounds. The true share with any hit is near 5.7%.

SMILES	hcDAF12 agonist	DAX1 inh-1	ssDAF-12 act	hgDAF12 agonist	AHR act	DAX1 inh-2
CCn1c(Cc2ccc(OC)cc2)nnc1SCC(=O)NC1CC1	-	-	-	-	-	-
N/C(=N\OC(=O)c1ccccc1F)c1cccc([N+](=O)[O-])c1	-	-	-	-	-	5.4
NC(=O)c1cc(Cc2ccccc2)sc1NC(=O)c1ccco1	-	-	-	13	-	-
CCCCCCP(=O)(O)c1ccccc1	-	-	-	-	-	6.1
O=C(CO/N=C/c1ccccc1OC(F)F)N1CCc2ccccc21	6.5	-	-	-	-	-
CN(Cc1ccc(Cl)cc1Cl)C(=O)CCNC(=O)c1ccco1	-	-	-	-	-	-
C#CCNC(=O)C1=C[C@@H](C2CCCCC2)[C@H](CCCO)[C@@H](OCC)O1	-	-	-	-	-	5.3
CCCC(=O)Nc1ccc(NC(=O)c2ccccc2OC)cn1	-	-	-	-	-	-
CS(=O)(=O)N1CCN(c2ncnc3c2cnn3-c2ccccc2)CC1	-	-	-	-	-	-
c1cncc(-c2nc3ccccc3s2)c1	-	-	-	-	-	-
C=CCOc1c(Br)cc(CNc2ccc(NC(=O)C(C)C)c(OC)c2)cc1OCC	-	-	-	-	67.4	-
Cc1cc(C)nc(NC(=O)c2ccc(C)c([N+](=O)[O-])c2)n1	-	-	-	-	72	-
O=C(c1csc2c1CCCC2)N1CCN(c2ccccc2)CC1	-	-	1.1	-	-	-
Cc1ccccc1NS(=O)(=O)c1ccc(C(=O)NN2CCCCC2)cc1	-	-	-	-	-	-
CC(=O)c1cccc(NC(=O)Nc2ccc3c(c2)CCC3)c1	-	-	-	-	-	-
N#Cc1c(-c2ccc(Cl)cc2)c2c([nH]c1=O)-c1ccccc1OC2	-	-	-	-	-	-
COc1ccc(S(=O)(=O)N2CCN(C(=O)c3ccc(=O)[nH]n3)CC2)cc1OC	-	-	-	-	.	7.5
COc1ccc(Nc2cc(C)nc3nc(C)nn23)c(OC)c1	-	-	-	-	-	5.1
CC(C)c1ccc(N(C(=O)c2csnn2)C(C(=O)NC(C)(C)C)c2ccncc2)cc1 (stereo not drawn)	6.3	-	-	17	-	-
Cc1ccc(NC(=O)c2cc3ccccc3oc2=O)cc1S(=O)(=O)N(C)C	.	.	.	.	-	.
COc1ccccc1C1=NOC(Cn2c(=O)c3c(ncn3C)n(C)c2=O)C1 (stereo not drawn)	-	-	0.9	-	-	-
Brc1cccc(-c2nc3ccc(Br)cn3c2Cc2ccsc2)c1	-	-	-	-	.	.
COc1ccccc1N/N=C1\COC(C)(C)CC1=O	-	-	-	-	-	4.8
O=C(N/N=C/c1c(F)cccc1Cl)c1ccc(Cn2cc(Br)cn2)o1	-	-	-	-	49	-
C=CCN(C(=O)CSC1=NC(=O)CN1C(C)=O)c1nc(C)c(-c2ccccc2)s1	-	-	-	-	-	-
SMILES	hcDAF12 agonist	DAX1 inh-1	ssDAF-12 act	hgDAF12 agonist	AHR act	DAX1 inh-2
O=C(N1CCCC1)n1ncc(-c2ccc(-c3ccccc3)cc2)n1	-	.	-	-	.	.
CCc1ccc(NC(=O)Nc2ccc3c(c2)CCC3)cc1	-	3.7	-	-	-	-
COc1ccccc1-c1ncn(Cc2cccc(-c3ccccc3)c2)c1-c1cc(C)cc(C)c1	-	-	-	-	.	.
COc1ccc(CCNC2CC(=O)N(CCc3ccccc3)C2=O)cc1 (stereo not drawn)	-	-	-	-	-	4.5
COc1ccccc1NC(=O)c1sc2nc3n(c(=O)c2c1C)CCC3	-	-	-	-	-	-
Cn1c2ccccc2n2c(=O)c(Cl)c(-c3ccccc3)c(C#N)c12	-	-	-	-	58.9	-
Cc1ccc(NC(=O)COC(=O)CNC(=O)c2cccs2)cc1S(=O)(=O)N1CCOCC1	-	-	-	-	.	-
C/C(=N\NC(=O)c1cc2ccccc2cc1O)c1cccs1	-	-	-	-	-	-

Compound activity (PubChem BioAssay)
